Screening data from PubChem.
This is a sample that favours compounds with a hit; in the whole collection about 3.8% have one here.
MPTP block = mitochondrial permeability transition pore inhibitors, primary screen, biochemical, isolated mouse mitochondria, absorbance | inhibition, % at 10 µM | 360,000 tested, 1.4% active | Ca2+ swelling absorbance, 30 min;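 active means inhibition of 50% or more, scaled per plate between neutral and stimulator controls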
Cardio protect = cardioprotection against H2O2-induced cell death, primary screen, uHTS, H9c2 cells, ATPLite luminescence; H9c2 cardiomyocytes, H2O2 injury protection, 2 h; protection from H2O2 cell death, % at 20 µM; 360,000 tested, 0.63% active; AID 588492, 2011;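 active means compounds giving at least 50% protection of heart cells from peroxide-induced death in the single-dose screen, raw or plate-pattern-corrected value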
FAS TE block = FAS thioesterase domain inhibitors, primary screen, biochemical, fluorescence intensity, uHTS | Fatty acid synthase (Homo sapiens), P49327 | recombinant FAS-TE, OMFH fluorogenic substrate, fluorescence endpoint | inhibition, % at 15 µM | 360,000 tested, 0.67% active | AID 602261, 2012;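 active means compounds whose normalised, plate-corrected inhibition of enzyme fluorescence in the single-dose primary screen is 50% or more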
Target sequence (P49327 whole entry, looked up, the tested form may be a part): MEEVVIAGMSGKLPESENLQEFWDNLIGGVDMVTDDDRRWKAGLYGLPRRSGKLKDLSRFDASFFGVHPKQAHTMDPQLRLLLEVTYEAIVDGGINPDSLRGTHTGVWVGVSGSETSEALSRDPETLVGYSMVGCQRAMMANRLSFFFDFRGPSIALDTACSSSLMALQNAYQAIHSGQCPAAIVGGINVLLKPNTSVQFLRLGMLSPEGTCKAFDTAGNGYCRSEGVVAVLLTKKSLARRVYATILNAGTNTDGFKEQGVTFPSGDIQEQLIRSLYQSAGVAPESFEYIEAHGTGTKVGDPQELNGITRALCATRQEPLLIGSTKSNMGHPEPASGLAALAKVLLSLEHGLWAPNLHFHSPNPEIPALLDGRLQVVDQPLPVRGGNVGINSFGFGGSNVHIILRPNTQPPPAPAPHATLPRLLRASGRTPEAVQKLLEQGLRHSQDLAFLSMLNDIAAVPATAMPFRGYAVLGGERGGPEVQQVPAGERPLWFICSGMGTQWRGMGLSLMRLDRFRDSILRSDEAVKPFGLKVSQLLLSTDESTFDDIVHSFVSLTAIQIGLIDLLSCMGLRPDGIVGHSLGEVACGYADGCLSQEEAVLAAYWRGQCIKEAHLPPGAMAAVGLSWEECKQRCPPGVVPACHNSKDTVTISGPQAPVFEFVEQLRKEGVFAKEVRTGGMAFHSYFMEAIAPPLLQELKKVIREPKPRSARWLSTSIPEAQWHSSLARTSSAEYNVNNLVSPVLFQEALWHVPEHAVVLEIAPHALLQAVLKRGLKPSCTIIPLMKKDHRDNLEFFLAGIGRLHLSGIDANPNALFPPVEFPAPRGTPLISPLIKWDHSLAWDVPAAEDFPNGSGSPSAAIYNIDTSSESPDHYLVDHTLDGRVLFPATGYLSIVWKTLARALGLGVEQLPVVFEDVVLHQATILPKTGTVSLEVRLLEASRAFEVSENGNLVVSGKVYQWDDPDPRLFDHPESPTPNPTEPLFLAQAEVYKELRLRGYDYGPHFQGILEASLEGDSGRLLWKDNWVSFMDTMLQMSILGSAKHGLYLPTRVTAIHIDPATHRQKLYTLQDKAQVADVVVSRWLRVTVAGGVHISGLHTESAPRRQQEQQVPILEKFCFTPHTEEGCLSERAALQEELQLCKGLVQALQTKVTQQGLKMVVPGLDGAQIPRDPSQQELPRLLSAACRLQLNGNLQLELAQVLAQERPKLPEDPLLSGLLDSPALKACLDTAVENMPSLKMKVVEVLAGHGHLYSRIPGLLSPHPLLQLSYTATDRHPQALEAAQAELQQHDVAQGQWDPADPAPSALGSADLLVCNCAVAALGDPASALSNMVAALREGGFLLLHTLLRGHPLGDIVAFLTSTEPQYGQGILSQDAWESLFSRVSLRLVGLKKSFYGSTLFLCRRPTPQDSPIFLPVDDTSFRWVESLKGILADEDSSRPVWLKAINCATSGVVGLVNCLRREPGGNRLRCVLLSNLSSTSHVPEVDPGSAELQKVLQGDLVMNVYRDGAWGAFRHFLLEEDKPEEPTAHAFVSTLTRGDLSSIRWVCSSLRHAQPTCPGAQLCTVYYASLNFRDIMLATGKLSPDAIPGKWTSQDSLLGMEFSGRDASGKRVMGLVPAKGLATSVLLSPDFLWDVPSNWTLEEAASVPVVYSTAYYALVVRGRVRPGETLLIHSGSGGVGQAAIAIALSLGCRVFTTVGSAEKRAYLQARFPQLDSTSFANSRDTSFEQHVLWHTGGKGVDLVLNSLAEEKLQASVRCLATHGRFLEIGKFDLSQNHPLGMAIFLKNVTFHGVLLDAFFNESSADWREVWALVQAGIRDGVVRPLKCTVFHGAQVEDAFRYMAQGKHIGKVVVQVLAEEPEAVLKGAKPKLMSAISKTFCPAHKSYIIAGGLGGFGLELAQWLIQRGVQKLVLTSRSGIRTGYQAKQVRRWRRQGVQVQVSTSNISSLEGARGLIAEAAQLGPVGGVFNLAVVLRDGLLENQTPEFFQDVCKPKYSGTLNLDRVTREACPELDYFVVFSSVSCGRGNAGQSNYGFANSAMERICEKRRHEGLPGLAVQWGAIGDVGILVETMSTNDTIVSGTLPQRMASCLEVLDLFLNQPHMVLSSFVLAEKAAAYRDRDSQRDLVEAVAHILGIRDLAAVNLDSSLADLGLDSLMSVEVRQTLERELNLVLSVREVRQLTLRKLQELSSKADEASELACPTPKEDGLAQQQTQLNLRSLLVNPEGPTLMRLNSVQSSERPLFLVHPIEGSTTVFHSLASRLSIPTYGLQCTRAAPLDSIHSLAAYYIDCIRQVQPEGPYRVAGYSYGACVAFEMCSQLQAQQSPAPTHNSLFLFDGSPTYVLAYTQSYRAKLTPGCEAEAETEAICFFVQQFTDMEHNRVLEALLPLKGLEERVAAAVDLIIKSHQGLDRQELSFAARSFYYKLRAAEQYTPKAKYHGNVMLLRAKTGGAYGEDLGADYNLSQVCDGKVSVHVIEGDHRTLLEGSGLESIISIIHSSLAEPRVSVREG
Mot1-301 SUMO = yeast Mot1-301 growth rescue at high temperature, primary screen, SUMOylation pathway inhibitor project, S. cerevisiae, ATP luminescence, 38.5C | 320,000 tested, 1% active | AID 2716, 2010 | S. cerevisiae Mot1-301 growth rescue; percent above DMSO median, 100 means doubled | growth rescue, % at 18.8 µM;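 active means every valid replicate shows activation above 250% relative to neutral control wells; inactive means the rest, any valid replicate at or below 250%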
Yeast superoxide = reduction of superoxide in aged yeast, primary screen, HTS. superoxide response (% of plate mean), % at 10 µM. AID 2690, 2010. 330,000 tested, 0.18% active. S. cerevisiae aged cells, superoxide DHE fluorescence; stronger effect = lower value;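 active means superoxide response under a set limit, about three screen SD below normal, cut at about 65% in these data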;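 further: yeast aged for seven days with compound at 30 °C before DHE staining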
aDG glyco act = activators of alpha-DG glycosylation, primary screen, uHTS, Pro5-aDG cells, AlphaScreen; alpha-DG glycosylation AlphaScreen (IIH6); 0% Pro5, 100% B10-LARGE cell signal; activation, % at 10 µM; 360,000 tested, 0.22% active; AID 624168, 2012;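 active means activation of at least 8% versus controls, or a plate z-score of at least 8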;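 further: Pro5 are CHO cells carrying HIG-tagged alpha-DG that lacks glycosylation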
MPTP counter = fluorescence retest of MPTP screen hits in isolated mitochondria, single concentration; shares compounds with MPTP block; membrane potential, Rhodamine 123 fluorescence; inhibition, % at 10 µM; 5,000 tested, 78% active; AID 624504, 2012; in the data active means inhibition above about 22%
MPTP abs DR = mitochondrial permeability transition pore inhibitors, dose response, biochemical, absorbance, uHTS hits; shares compounds with MPTP block; isolated mitochondria swelling; IC50, µM; 780 tested, 58% active; in the data active means IC50 below about 20 µM
MPTP cs DR = fluorescent counter-screen in isolated mitochondria, dose response, counter-screen for MPTP inhibitor project, biochemical, fluorescence, uHTS hits; shares compounds with MPTP block; isolated mitochondria counterscreen, fluorescence read-out; IC50, µM; 780 tested, 49% active; AID 651564, 2012; in the data active means IC50 below about 80 µM
Large screens that a line does not name were inactive (follow-up assays come after a bar, where shown).

C=CCc1cccc(CNc2cnc3ccccc3c2)c1O	MPTP block 89 | MPTP counter 84
O=[N+]([O-])c1ccc(/C=N/NC(=S)Nc2ccc(Cl)cc2Cl)s1	MPTP block 52.2 | MPTP counter 60.6
N#Cc1cccc(NC(=O)CSc2nnc(-c3n[nH]c4ccccc34)o2)c1	none
Cc1ccc(C)n1NC(=O)c1ccccc1O	MPTP block 77.5 | MPTP counter 58.0
FC(F)(F)c1cc(-c2ccccc2)nc(N2CCCCC2)n1	MPTP block 67.3 | MPTP counter inactive | MPTP abs DR inactive | MPTP cs DR inactive
CN(C)CC1CCCCC1OC(=O)c1ccc(S(=O)(=O)N(C)c2ccccc2)cc1 (stereo not given)	MPTP block 81 | MPTP counter inactive | MPTP abs DR 12 | MPTP cs DR 61
CCc1nnc(NC(=O)c2cc(S(=O)(=O)N3CCN(c4ccccc4)CC3)ccc2Cl)s1	none
COc1ccc(N2CCc3c(C)nc4c(OC)cc(OC)cc4c32)c(OC)c1	MPTP block 64 | MPTP counter 72
CN(C)CCCNc1nc2cc(-c3ccc4c(ccn4C)c3)sc2c(=O)n1C	none (no result: Mot1-301 SUMO, Yeast superoxide)
O=C(Nc1ccncc1)Nc1ccncc1	none
Cc1ccccc1NC(=O)Cc1nc(COC(=O)c2ccc(Cl)c(S(N)(=O)=O)c2)cs1	none
CSCCC(NC(=O)c1ccco1)C(=O)NCC1CCCO1 (stereo not given)	none
O=S(=O)(c1cccc(NC(=S)N2CCN(c3cccc(Cl)c3)CC2)c1)C(F)F	MPTP block 76.6 | MPTP counter 86.2
O=C(Nc1ccc(N2CCOCC2)cc1)c1ccc2nc(-c3ccco3)c(-c3ccco3)nc2c1	none (no result: Mot1-301 SUMO)
COc1ccc2c(c1)[nH]c1c(N3CCN(Cc4ccc5c(c4)OCO5)CC3)ncnc12	MPTP block 88.5 | MPTP counter 90.6
Cc1cc(C)c(NC(=O)CSc2ccc(-c3ccccn3)nn2)c(C)c1	none
O=C(/C=C/c1cc([N+](=O)[O-])ccc1OC(F)F)Nc1cccc([N+](=O)[O-])c1	MPTP block 89 (no result: Mot1-301 SUMO) | MPTP counter inactive | MPTP abs DR 8.2 | MPTP cs DR <2.5
NC(=O)c1ccc(NC(=O)COC(=O)CNC(=O)c2sc3ccccc3c2Cl)cc1	none
CC(C)c1nnc(NC(=O)C2CCCN(C(=O)Nc3ccc(F)cc3)C2)s1 (stereo not given)	none
CSc1ncnc2c1ncn2CCCN1CCN(C(=O)C2CC2)CC1	none (no result: Mot1-301 SUMO, Yeast superoxide)
Nc1c(C=C2C=CC(=O)C=C2)c(=O)nc2snc(SCc3ccccc3)n12	MPTP block 65.9 | MPTP counter 59.3
N#C/C(=C(/O)c1ccc(Cl)c([N+](=O)[O-])c1)c1nc2ccccc2[nH]1	MPTP block 78 | MPTP counter 81
CCCCCCCCCc1nc2sc3c(c2c(=O)n1NC(=O)c1ccccc1[N+](=O)[O-])CC(C)(C)OC3	MPTP block 87 | MPTP counter 63
Cc1ccc2c(c1)[nH]c1c(N3CCN(Cc4ccccc4)CC3)ncnc12	MPTP block 68.1 | MPTP counter 80.1
O=C(NCc1ccccn1)C1CCN(C2CCN(Cc3cccc(F)c3)CC2)CC1	none (no result: Mot1-301 SUMO, Yeast superoxide)
Cc1onc(-c2ccccc2)c1C(=O)OCC(=O)Nc1ccc(C#N)cc1	none
CC(C)Nc1nc(NC2CCCC2)nc(N2CCOCC2)n1	none (no result: Mot1-301 SUMO, Yeast superoxide)
C[C@@H]1CN([C@H](C)CO)C(=O)CCCn2cc(nn2)CO[C@H]1CN(C)S(=O)(=O)c1ccc(-n2cccn2)cc1	none (no result: Mot1-301 SUMO, Yeast superoxide)
CCc1c(C)nc2ncnn2c1NCCc1ccc(OC)c(OC)c1	none
COc1ccccc1C=NN=Cc1ccccc1OC	none (no result: Mot1-301 SUMO, Yeast superoxide)
CCCCCCc1cc2cc(C(=O)NCc3ccccc3)c(=N)oc2cc1O	MPTP block 86 | MPTP counter 74
COc1ccc(S(=O)(=O)NC2CC2)cc1Br	none
CCn1c(CNC(=O)COc2ccc(C(C)C)cc2)nnc1SCC(=O)Nc1ccccc1C(C)C	MPTP block 53.2 | MPTP counter 57.2
CSc1ccc(/C=C(/Sc2nnc(-c3ccccc3)o2)C(=O)O)cc1	none
CC(Oc1ccc(Cl)cc1Cl)C(=O)Nc1ccncc1 (stereo not given)	MPTP block 77 | MPTP counter 74
CCN1CCN(c2ncc(C(=O)Nc3cc(Cl)ccc3OC)c3ccccc23)CC1	MPTP block 78 | MPTP counter inactive | MPTP abs DR inactive | MPTP cs DR inactive
O=C(NNC(=O)c1cccnc1)Nc1ccc([N+](=O)[O-])cc1	MPTP block 102 | MPTP counter 102
O=C(CCCN1C(=O)/C(=C\c2cccs2)SC1=S)Nc1cc([N+](=O)[O-])ccc1O	MPTP block 73.6 | MPTP counter 63.5
COc1ccc(NC(=S)Nc2nc(CC(=O)Nc3ccccc3OC)cs2)cc1	MPTP block 75 | MPTP counter 79
CCCCc1c(-c2ccccc2OC)ncn1Cc1ccc(-c2ccccc2)cc1	MPTP block 78 (no result: Cardio protect, Mot1-301 SUMO, Yeast superoxide) | MPTP counter 116
Cc1ccc(CN2CCNC(=O)C2CC(=O)NCCCn2nnc3ccccc32)cc1 (stereo not given)	none (no result: Mot1-301 SUMO, Yeast superoxide)
O=C(COC(=O)CNC(=O)c1ccc(Cl)c([N+](=O)[O-])c1)NC(=O)CN1CCCC1=O	none
Cc1nn(CC(=O)Nc2ccccc2C(F)(F)F)c(=O)c2cccn12	none
Cc1ccc(F)c(NC(=O)/C(C#N)=C(\O)c2ccc(C(C)(C)C)cc2)c1	MPTP block 83.0 (no result: Mot1-301 SUMO) | MPTP counter 71.0
CC1(c2ccc3ccccc3c2)NC(=O)N(CC(=O)N2CCN(Cc3ccc(C#N)cc3)CC2)C1=O (stereo not given)	MPTP block 57 (no result: Mot1-301 SUMO, Yeast superoxide) | MPTP counter 65
Oc1cc(Cl)cc(Cl)c1Cl	MPTP block 52.5 | MPTP counter 80.1
Cc1ccc(S(=O)(=O)NN(Cc2ccccc2)Cc2ccccc2)cc1	none (no result: Mot1-301 SUMO, Yeast superoxide)
O=C(Nc1ccc(Cl)cc1)Nc1nnc(SCc2ccccc2)s1	MPTP block 86 (no result: Mot1-301 SUMO) | MPTP counter 89
CN(C)CCCNS(=O)(=O)c1cc(Cl)ccc1Cl	none
Cc1ccc(Cn2c([N+](=O)[O-])cnc2C)cc1	none
CCOC(=O)C(=CNc1ccc(NC2=NCC(C)S2)cc1)C(=O)OCC (stereo not given)	none
O=S1(=O)C[C@H](N2CCOCC2)[C@@H](COCc2ccccc2)N1	none (no result: Mot1-301 SUMO, Yeast superoxide)
[O-][n+]1c(/C=C/c2ccccc2)ccc2ccccc21	none
CCN(CC)CCNC(C(=O)Nc1ccc([N+](=O)[O-])cc1Br)c1ccccc1 (stereo not given)	MPTP block 61.2 | MPTP counter inactive | MPTP abs DR inactive | MPTP cs DR inactive
COc1ccc(CN(CCCN2CCOCC2)C(=O)Nc2cccc(Cl)c2)cc1OC	none
